# Most compounds without a hit are left out; they make up all but 11% or so of the library.
# ALDH1A1 block = blocks purified human ALDH1A1 activity. P00352. Purified ALDH1A1, NADH fluorescence, propionaldehyde substrate. Potency, µM (doses to about 75.3 µM), without a hit: at the top dose activity, negative = inhibition, hits mostly inhibitors. hit rate 7.3% among 220,000;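 note: potency is the fitted concentration of half-maximal effect; plate controls were no enzyme wells and a reference inhibitor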
# HPGD inh = HPGD (human) dehydrogenase inhibition; AID 894; hit rate 4.3% among 150,000; Potency, µM, for the others: top-dose activity change, negative = inhibition, usual class: inhibitors; purified HPGD, NADH fluorescence kinetic, PGE2 substrate; P15428; note: potency is the fitted concentration of half-maximal effect
# Target sequence (P15428 whole entry, looked up): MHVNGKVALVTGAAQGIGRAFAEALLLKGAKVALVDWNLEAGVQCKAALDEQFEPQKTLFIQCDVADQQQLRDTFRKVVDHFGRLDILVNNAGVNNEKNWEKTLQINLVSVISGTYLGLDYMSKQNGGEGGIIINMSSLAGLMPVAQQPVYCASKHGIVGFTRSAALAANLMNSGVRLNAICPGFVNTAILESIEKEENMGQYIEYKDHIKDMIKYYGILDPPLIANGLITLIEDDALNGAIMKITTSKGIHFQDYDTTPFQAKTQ
#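 NADH formation kinetics: reaction with 30 uM PGE2 and 1 mM NAD+ (final), 20 nM enzyme, Tris-HCl pH 8 with Tween 20, after 15 min compound preincubation at room temperature. Fluorescence change, last versus first of five reads.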
# PNC inhibitor = perinucleolar compartment assembly inhibition; PC3M PTB-GFP, PNC prevalence imaging, 16 h; active compounds read low; hit rate 3.1% among 140,000; activity change (PNC), negative = inhibition, % at 10 µM;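 active = readout at or below -70, meaning at least 70% loss of cells showing the perinucleolar compartment, a nuclear body marking cancer cells; inconclusive = readout between -30 and a set limit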;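 note: plate controls were DMSO wells for no effect and camptothecin positive control wells for full effect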
#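 PC3M cells stably expressing PTB-GFP, 750–1000 cells/well, treated 16 h at 37 °C with compound (23 nl of library stock), in duplicate. After paraformaldehyde fixation and Hoechst stain, imaged at 20x; PNC prevalence scored by image analysis.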
# * marks the source's active call; other numbers are inactive results; ? = inconclusive; nt = no result shown; [ ] = another dose, or the depositor's remark. Unless noted, calls come from the whole dose curve; as a rule, active = well fitted inhibition curve with a large enough effect (not every such curve was filed as active); inconclusive = small, poorly fitted or top-dose-only effect, or another doubt; inactive = no such curve, though single readings can be large or run the other way. Unless noted, % is set by controls: 0 for no effect and ±100 for the full control effect.
SMILES,ALDH1A1 block,HPGD inh,PNC inhibitor
CCOC(=O)C1(N(CC)CC)Sc2cc(C)ccc2NC1=O (stereo unspecified),?,-21.8%,-7.9
O=C(CN1CCCCC1)Nc1scc2c1c(=O)oc1ccccc12,4.9%,nt,nt
CCn1c(SCC(=O)N2CCN(c3ccccc3)CC2)nnc1-c1ccncc1,25.1µM*,20µM*,-100.0*
C=CCn1c(SCC(=O)N2CCCC2)nc2cc(C(=O)NCC3CCCO3)ccc2c1=O (stereo unspecified),?,?,8.6
COc1cc(NS(=O)(=O)c2ccc(N/C=C\C(=O)c3ccc(OC)c(OC)c3)cc2)nc(OC)n1,?,?,26.6
COC(=O)C1=C(C)NC(=O)NC1c1ccc(OC(=O)c2ccco2)cc1 (stereo unspecified),-1.1%,nt,nt
COc1ccc2cc(CN(CC3CCCO3)C(=S)Nc3ccccc3)c(=O)[nH]c2c1 (stereo unspecified),7.08µM*,nt,nt
O=C(c1cc(-c2ccccc2)on1)N1CCCc2ccccc21,14.1µM*,nt,nt
O=C(CCCNS(=O)(=O)c1ccccc1)NCc1ccco1,-10.2%,-3.7%,5.1
Cc1[nH]n(-c2ccccc2)c(=O)c1C(=O)c1ccc([N+](=O)[O-])cc1,-13.9%,nt,nt
CCn1c2ccccc2c2nnc(SCC(=O)Nc3c(C)n(C)n(-c4ccccc4)c3=O)nc21,-6.2%,-9.0%,-21.4
Nc1oc2ccccc2c(=O)c1C=O,9.9%,-13.0%,?
COc1ccc(-c2nc3n(c(=O)c2C#N)CCS3)cc1,1.8%,nt,nt
COc1ccccc1N1CCN(CC(=O)Nc2sccc2C#N)CC1,?,-12.2%,41.0
O=C(CSc1nnc(-c2cccnc2)n1-c1ccccc1)Nc1ccccc1,1.2%,-14.7%,-100.0*
CCOc1ccc(C(=O)Nc2nncs2)cc1OCC,-5.3%,-13.8%,?
Cc1cccc(COc2ncnc3nc[nH]c23)c1,1.3%,-3.9%,30.3
CCN(Cc1ccccc1)C(=O)CCc1nc(-c2ccc(C)cc2)no1,?,?,-3.5
O=C(CN1CCNCC1)NCCSc1ccc(Cl)cc1,-33.3%,nt,nt
Cc1cccc(C(=O)NC(=S)NNC(=O)c2ccc(Cl)cc2)c1,?,-5.5%,?
COC(=O)C/C=C\[C@@H](C)[C@@H](/C=N\OC[C@@H](O)COCc1ccco1)OC,1.9%[13.5 µM],nt,nt
CC(C)c1nnc(NC(=O)C2CCCCC2)s1,-11.1%,-13.3%,-117.9*
Cc1[nH]n(-c2ccccc2)c(=S)c1C=Nc1ccc([N+](=O)[O-])cc1,5.62µM*,3.55µM*,118.1
Cc1cccc2cc(C#N)c(SCC(=O)NCc3cccs3)nc12,5.6%,-10.5%,-21.8
CCN(CC)S(=O)(=O)c1ccc(OCCNS(C)(=O)=O)cc1,11.8%,nt,nt
SMILES,ALDH1A1 block,HPGD inh,PNC inhibitor
O=S(=O)(N/N=C/c1cccc(OC2CSC2)c1)c1ccccc1,-1.2%,-6.7%,-112.2*
O=C1CCCC(=O)N1c1ccc(N2CCOCC2)c([N+](=O)[O-])c1,1.7%,nt,nt
CCC(CC)C(=O)Nc1ccc(Sc2ccc([N+](=O)[O-])cc2)cc1,1.12µM*,nt,?
Cc1cc(C)n2cc(CSc3nnc(-c4ccccc4)o3)nc2n1,?,?,-13.0
O=C(COc1cccc2cccnc12)Nc1ccccc1N1CCOCC1,-4.9%,nt,nt
O=C(CN1C(=O)C2CCCCC2C1=O)Nc1nc(-c2ccccn2)cs1 (stereo unspecified),22.4µM*,28.2µM*,-16.3
O=C(c1ccc(S(=O)(=O)c2ccccc2)cc1)N1CCc2ccccc2C1,-15.5%,17.8µM*,-26.6
COc1ccc(/C=C/c2nnc(NC(=O)COc3ccc(C)cc3)s2)cc1,?,?,-10.2
CC(C)CC(=O)NCCCCc1ccccc1,?,15.8µM*,?
Cc1ccc(Nc2ncccc2C(N)=O)cc1[N+](=O)[O-],?,-19.8%,45.5
CCCCC[C@H](O)/C=C/[C@@H]1[C@H]2C/C(=C/CCCC(=O)O)O[C@H]2C[C@H]1O,21.2%,-14.6%,nt
O=C(O)CCc1nc(-c2ccccc2)c(-c2ccccc2)o1,-1.7%[13.5 µM],?,nt
O=C(c1ccco1)N1CCN(C(c2cccs2)c2nnnn2C2CCCCC2)CC1 (stereo unspecified),17.8µM*,2.9%,0.0
CCOc1cccc(C=Nc2cc(C)cc(C)c2O)c1O,22.4µM*,11.2µM*,?
S=c1[nH]nc(COc2ccc3c(c2)OCO3)n1-c1ccccc1,14.1µM*,25.1µM*,?
C=CCN(Cc1nc(-c2cc(OC)ccc2OC)oc1C)C1CCS(=O)(=O)C1 (stereo unspecified),-12.9%,nt,nt
O=S(=O)(O)c1cc(O)c2c(N=Cc3ccccc3O)cc(S(=O)(=O)O)cc2c1,?,-24.6%,nt
Cc1nc(N)sc1C(=O)NN,25.1µM*,nt,nt
O=C(O)C1CCN(S(=O)(=O)c2cccnc2)CC1,10.2%,1.7%,25.6
CCOC(=O)C(C)(C)N(Cc1cccc(C)c1)S(=O)(=O)c1ccc(Cl)c([N+](=O)[O-])c1,1.7%,-9.9%,-22.5
CCOc1ccccc1NC(=O)CSc1ccc([N+](=O)[O-])cc1,20µM*,nt,nt
C=CCc1ccc(OCC(O)CO)c(OC)c1 (stereo unspecified),-11.7%,-12.2%,23.4
CC(C)c1ccc(NC(=O)C(c2ccccc2)N2CCN(C(=O)c3ccco3)CC2)cc1 (stereo unspecified),12.6µM*,-17.3%,-23.2
CCC(=O)N=c1n(C)c2ccccc2n1CCOc1ccccc1,5.01µM*,-6.7%,33.5
Cn1c(SCC(=O)N2CCN(c3ccccc3)CC2)nnc1-c1ccco1,12.6µM*,2.8%,9.0
SMILES,ALDH1A1 block,HPGD inh,PNC inhibitor
O=C(O)[C@@H]1[C@@H](C(=O)Nc2ncccn2)[C@@H]2C=C[C@@H]1O2,-0.8%[13.5 µM],-8.1%,nt
O=C(CSc1ncnc2nc[nH]c12)Nc1nnc(SCc2ccc(Cl)c(Cl)c2)s1,-1.7%,nt,nt
CC(/C=N/NC(=O)Cc1cccn1C)=C\c1ccco1,14.1µM*,?,29.0
C=CCn1c(COc2ccc(Cl)cc2)nnc1SCC(=O)c1c(N)n(C)c(=O)n(C)c1=O,18.9%,nt,nt
COc1ccc(OCc2nc3ccccc3n2C(C)C)cc1,0.6%,nt,nt
CC(=O)OCC(=O)[C@@]12OC(C)(C)OC1CC1C3CC(F)C4=CC(=O)C=C[C@@]4(C)[C@@]3(F)C(O)C[C@]12C (stereo partly specified),0.5%,-0.2%,nt
CCc1nc2c(sc3nc4c(cc32)COC(C)(C)C4)c(=O)n1Cc1ccccc1,0.708µM*,?,36.3
COc1ccc(NC(=O)N2CC[C@@]3(CCCN(C(=O)c4c(C)noc4C)C3)C2)cc1,?,-5.2%,nt
COc1c2c(nc3ccccc13)O[C@H]([C@@](C)(O)CO)C2,-6.6%[20.9 µM],-0.5%,nt
Cc1onc(-c2c(F)cccc2Cl)c1C(=O)OCC(=O)NC1CC1,2.7%,nt,nt
CCc1[nH]nc2c1C1(C(=O)N(Cc3ccccc3)c3ccccc31)C(C#N)=C(N)O2 (stereo unspecified),7.94µM*,-15.4%,47.9
COC(=O)c1c(NC(=O)CN2CCC3(O)CCCCC3C2c2cc(OC)ccc2OC)sc(C)c1C (stereo unspecified),?,?,-16.3
FC(F)(F)c1nnc2sc(-c3ccncc3)nn12,8.0%,-6.6%,13.2
CCN1CCCC1CN(Cc1cc2ccc(C)cc2[nH]c1=O)C(=S)Nc1ccc(F)cc1 (stereo unspecified),4.4%,nt,nt
